Binding signal data for eight sequences are collected here from publication PMC8384837, “Expanding the binding specificity for RNA recognition by a PUF domain”.

Assay in all cases: yeast three-hybrid, YBZ-1, SC-Leu-His + 0.5 mM 3-AT, 4 days
Conditions in all cases: tags: N-Gal4 AD-HA kept; label: inside an RPR1-promoter hybrid RNA with tandem MS2 sites; ssRNA

The target in experiment [1] is PUM1 PUF domain R5-MHS (Homo sapiens, UniProt Q14671 828-1176, C1007M;R1008H;Q1011S). Summed up:
(§1)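 The interaction score is the log change in how often each variant appears, from input to selection. Frequencies came from PCR-amplified, Illumina-sequenced repeat regions of Pumilio-1 PUF domain libraries grown in strain YBZ-1 (LexA–MS2 coat fusion, HIS3 reporter) alongside matching RNA elements. Input plates were SC-Leu and selection plates were SC-Leu-His + 0.5 mM 3-AT, each for four days, and the log2 calculation used a pseudocount of 1 where a variant was absent.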

Experiment [2] concerns the target PUM1 PUF domain R7-GNG (Homo sapiens, UniProt Q14671 828-1176, S1079G;E1083G). The method, boiled down: as §1
Experiment [3] deals with PUM1 PUF domain R8-RHQ (Homo sapiens, UniProt Q14671 828-1176, N1122R;Y1123H). The method, boiled down:
as §1

For experiment [4], the target named is PUM1 PUF domain R5-FNS (Homo sapiens, UniProt Q14671 828-1176, C1007F;R1008N;Q1011S). Summed up: as §1
Experiment [5] deals with PUM1 PUF domain R5-RNA (Homo sapiens, UniProt Q14671 828-1176, C1007R;R1008N;Q1011A). Summed up: as §1
Experiment [6] has as its target PUM1 PUF domain R5-RNV (Homo sapiens, UniProt Q14671 828-1176, C1007R;R1008N;Q1011V). The method, boiled down: as §1
Experiment [7] addresses PUM1 PUF domain R5-DHG (Homo sapiens, UniProt Q14671 828-1176, C1007D;R1008H;Q1011G). Summed up: as §1
Experiment [8] concerns the target PUM1 PUF domain R5-RQE (Homo sapiens, UniProt Q14671 828-1176, C1007R;R1008Q;Q1011E). Summed up:
as §1

The target of experiment [9] is PUM1 PUF domain R5-SKR (Homo sapiens, UniProt Q14671 828-1176, C1007S;R1008K;Q1011R). Summed up:
as §1

Experiment [10] deals with PUM1 PUF domain R1-RLN (Homo sapiens, UniProt Q14671 828-1176, S863R;R864L;Q867N). The method, boiled down: as §1
The target of experiment [11] is PUM1 PUF domain R1-KFM (Homo sapiens, UniProt Q14671 828-1176, S863K;R864F;Q867M). Summed up: as §1
Experiment [12] has as its target PUM1 PUF domain R1-SGD (Homo sapiens, UniProt Q14671 828-1176, R864G;Q867D). The method, boiled down:
as §1

Chain of PUM1 PUF domain R1-RLN (Q14671 828-1176 S863R/R864L/Q867N): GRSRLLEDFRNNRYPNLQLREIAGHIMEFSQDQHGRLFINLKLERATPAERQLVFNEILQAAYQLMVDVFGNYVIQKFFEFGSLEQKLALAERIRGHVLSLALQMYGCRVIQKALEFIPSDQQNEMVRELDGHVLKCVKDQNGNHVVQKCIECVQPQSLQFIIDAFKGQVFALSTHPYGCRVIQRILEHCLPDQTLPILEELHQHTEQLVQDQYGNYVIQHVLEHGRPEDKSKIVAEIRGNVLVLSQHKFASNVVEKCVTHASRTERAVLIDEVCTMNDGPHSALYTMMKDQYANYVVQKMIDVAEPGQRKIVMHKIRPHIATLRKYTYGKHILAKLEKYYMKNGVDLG
Chain of PUM1 PUF domain R5-RNV (Q14671 828-1176 C1007R/R1008N/Q1011V): as the sequence (Q14671 828-1176 S863R/R864L/Q867N) above, with R36S, L37R, N40Q, C180R, R181N, Q184V counted along it
Chain of PUM1 PUF domain R5-MHS (Q14671 828-1176 C1007M/R1008H/Q1011S): as the sequence (Q14671 828-1176 S863R/R864L/Q867N) above, with R36S, L37R, N40Q, C180M, R181H, Q184S counted along it
Chain of PUM1 PUF domain R7-GNG (Q14671 828-1176 S1079G/E1083G): as the sequence (Q14671 828-1176 S863R/R864L/Q867N) above, with R36S, L37R, N40Q, S252G, E256G counted along it
Chain of PUM1 PUF domain R5-SKR (Q14671 828-1176 C1007S/R1008K/Q1011R): as the sequence (Q14671 828-1176 S863R/R864L/Q867N) above, with R36S, L37R, N40Q, C180S, R181K, Q184R counted along it
Chain of PUM1 PUF domain R5-DHG (Q14671 828-1176 C1007D/R1008H/Q1011G): as the sequence (Q14671 828-1176 S863R/R864L/Q867N) above, with R36S, L37R, N40Q, C180D, R181H, Q184G counted along it
Chain of PUM1 PUF domain R1-KFM (Q14671 828-1176 S863K/R864F/Q867M): as the sequence (Q14671 828-1176 S863R/R864L/Q867N) above, with R36K, L37F, N40M counted along it

With “GGCUAGAACUAGUGGAUCCCCCGGCGCCCGGCGGCUCGAGCCCGGGUAAGUGUGAAUAGUCUGCAUGCCGCCGGGCGCCAUGCCUGCAGGUCGACUCUAGAAAACAUG”, in [1], the binding signal is 2.4 log2 enrichment (interaction score).
With “GGCUAGAACUAGUGGAUCCCCCGGCGCCCGGCGGCUCGAGCCCGGGUAAGUUUAAAUAGUCUGCAUGCCGCCGGGCGCCAUGCCUGCAGGUCGACUCUAGAAAACAUG”, in experiment [2], the binding signal was 5.55 log2 enrichment (interaction score).
In the case of “GGCUAGAACUAGUGGAUCCCCCGGCGCCCGGCGGCUCGAGCCCGGGUAAGCGUAAAUAGUCUGCAUGCCGCCGGGCGCCAUGCCUGCAGGUCGACUCUAGAAAACAUG”, the binding signal in experiment [3] is 5.53 log2 enrichment (interaction score).
On to “GGCUAGAACUAGUGGAUCCCCCGGCGCCCGGCGGCUCGAGCCCGGGUAAGUGUUAAUAGUCUGCAUGCCGCCGGGCGCCAUGCCUGCAGGUCGACUCUAGAAAACAUG”, for which the binding signal in [4] was 3.5 log2 enrichment (interaction score); in experiment [5], 2.33 log2 enrichment (interaction score); in experiment [6] it was 2.58 log2 enrichment (interaction score); in [7], 4.67 log2 enrichment (interaction score); in [1] it was 5.58 log2 enrichment (interaction score).
With “GGCUAGAACUAGUGGAUCCCCCGGCGCCCGGCGGCUCGAGCCCGGGUAAGUGUCAAUAGUCUGCAUGCCGCCGGGCGCCAUGCCUGCAGGUCGACUCUAGAAAACAUG”, the binding signal in experiment [5] was 2.56 log2 enrichment (interaction score); in experiment [8], 3.37 log2 enrichment (interaction score); in experiment [9], 5.88 log2 enrichment (interaction score); in [6], 2.8 log2 enrichment (interaction score).
For the sequence “GGCUAGAACUAGUGGAUCCCCCGGCGCCCGGCGGCUCGAGCCCGGGUAAGUGUAAAUCGUCUGCAUGCCGCCGGGCGCCAUGCCUGCAGGUCGACUCUAGAAAACAUG”, the binding signal is 2.71 log2 enrichment (interaction score) in [10] and 4.3 log2 enrichment (interaction score) in [11].
Regarding “GGCUAGAACUAGUGGAUCCCCCGGCGCCCGGCGGCUCGAGCCCGGGUAAGUGUAAAUGGUCUGCAUGCCGCCGGGCGCCAUGCCUGCAGGUCGACUCUAGAAAACAUG”, the binding signal in experiment [12] was 5.76 log2 enrichment (interaction score).
Take “GGCUAGAACUAGUGGAUCCCCCGGCGCCCGGCGGCUCGAGCCCGGGUAAGUGUAAAUUGUCUGCAUGCCGCCGGGCGCCAUGCCUGCAGGUCGACUCUAGAAAACAUG”: the binding signal in experiment [10] is 2.1 log2 enrichment (interaction score).
